Assay results published in PubChem BioAssay AID1347055 (National Center for Advancing Translational Sciences (NCATS), 2019).
Values joined by “and” are separate entries in the source; they are usually repeats but may differ in a detail not shown here. Equal entries are not always repeated. Screen size: about 54,000 compounds; about 120 (0.22%) were called active. Roughly 8% stayed inconclusive and do not appear here. Calls follow the shape of the dose curve; as a rule, active = well fitted inhibition curve with a large enough effect; inconclusive = small, poorly fitted or top-dose-only effect, or effect the other way; inactive = flat fitted curve, though single readings scatter. The list comes from a sample in which actives are over-represented; it also holds similar structures and randomly drawn compounds. A call without a number means that no potency is given here. The source holds several records for some structures; these can differ, active in one and inactive in another.

Molecular target: Fumarate hydratase, mitochondrial (Homo sapiens) (UniProt P07954)
Test: Identification of activators of human fumarate hydratase by quantitative high-throughput screening; also: the screen sought activators but most active calls are inhibition curves; nearly all actives have a fitted effect of over 45% in size
Details: FH coupled MDH/diaphorase resazurin fluorescence, 15 min; series mostly up to 79.9 µM
From the text: Fumarate hydratase (FH) is a metabolic enzyme that is part of the Krebs-cycle, and reversibly catalyzes the hydration of fumarate to malate. Mutations of the FH gene have been associated with fumarate hydratase deficiency (FHD), hereditary leiomyomatosis, renal cell cancer (HLRCC), and other diseases. Currently there are no high-quality small molecule probes for studying human fumarate hydratase. To address this, we developed a quantitative high throughput screening (qHTS) FH assay and screened a total of 57,037 compounds in dose-response. While no inhibitors of FH were confirmed, a series of phenyl-pyrrolo-pyrimidine-diones (12 compounds) were identified as activators of human fumarate hydratase. […] The binding of two compounds from the series to human fumarate hydratase was confirmed by microscale thermophoresis. The low hit rate in this screening campaign confirmed that FH is a "tough target" to modulate, and the small molecule activators of human fumarate hydratase reported here may serve as a starting point for further optimization and development into cellular probes of human FH and potential drug candidates.
For primary high-throughput screen, 3 ul of FH solution (containing 13.33nM human fumarate hydratase, 13.33IU/ml malic dehydrogenase, 0.2mM NAD, 0.067mg/ml diaphorase and 0.067mM resazurin in the assay buffer (50 mM Tris pH 8.0, 5 mM MgCl2, 0.01% Brij 3) was dispensed into each well in a black solid bottom 1536-well assay plate (Greiner Bio-One) using a BioRAPTR FRD dispenser (Beckman Coulter, Brea, CA). A 1536-well pintool dispenser outfitted with 20 nl pins (Wako Automation, San Diego, CA) was used to transfer 20 nL of DMSO-solubilized compound (Cherrypick plates) to each 1536-well assay plate. Each compound was screened at five concentrations: 15 nM, 151 nM, 1.5 uM, 15.4 uM, 76.9 uM. Following compound transfer, plates were incubated in room temperature for 10 minutes. 1 uL of substrate solution containing fumaric acid (160 uM) was dispensed via BioRAPTR FRD to initiate the reaction. Plates were immediately transferred to a ViewLux microplate imager (PerkinElmer, Waltham, MA), and any resulting resorufin fluorescence was measured (exitation/emission, 525/598 nm) at 0 and 15 minutes. The exposure time is 1 second. Fluorescence from each well was normalized using enzyme-free and DMSO-treated control wells on each plate, and changes in fluorescence (delta RFU) were calculated using the difference in fluorescent signal for each well at 15 minutes versus 0 minutes.
Potency is read from the fitted curve at half-maximal effect.

Fumarate hydratase, mitochondrial (Homo sapiens), sequence (P07954 whole entry, looked up): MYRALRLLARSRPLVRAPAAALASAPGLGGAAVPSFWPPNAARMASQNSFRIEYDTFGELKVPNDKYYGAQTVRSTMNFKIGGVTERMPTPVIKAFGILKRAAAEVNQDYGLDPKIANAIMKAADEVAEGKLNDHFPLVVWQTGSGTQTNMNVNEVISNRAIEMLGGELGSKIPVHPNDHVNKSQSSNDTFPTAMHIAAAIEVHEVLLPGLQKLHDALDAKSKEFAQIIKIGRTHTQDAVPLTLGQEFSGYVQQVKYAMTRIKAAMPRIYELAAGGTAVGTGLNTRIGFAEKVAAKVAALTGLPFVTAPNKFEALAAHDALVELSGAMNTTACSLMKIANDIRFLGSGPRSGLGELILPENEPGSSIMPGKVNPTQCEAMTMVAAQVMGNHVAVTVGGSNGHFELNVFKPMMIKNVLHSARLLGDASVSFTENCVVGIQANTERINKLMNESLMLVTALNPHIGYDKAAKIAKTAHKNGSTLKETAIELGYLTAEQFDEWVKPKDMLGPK

SMILES	activity change, negative = inhibition	Potency
N#CSc1cc(SC#N)c(N)nc1N	inactive	–
COC(=O)C1=CO[C@@H](O[C@@H]2O[C@H](CO)[C@@H](O)[C@H](O)[C@H]2O)[C@H]2[C@@H]1C=C[C@]21C=C([C@H](C)OC(=O)/C=C/c2ccc(O[C@@H]3O[C@H](CO)[C@@H](O)[C@H](O)[C@H]3O)cc2)C(=O)O1	inactive	–
Cc1cc2ccccc2n1CCNC(=O)c1ccc(F)cc1	inactive	–
C[C@@H]1C/C=C/C=C\C=C\C=C\[C@H](O[C@@H]2O[C@H](C)[C@@H](O)[C@H](N)[C@@H]2O)C[C@@H]2O[C@](O)(C[C@@H](O)C[C@H]3O[C@@H]3/C=C/C(=O)O1)C[C@H](O)[C@H]2C(=O)O	inactive	–
CC1(C)CC[C@]2(C(=O)O)CC[C@]3(C)C(=CCC4[C@@]5(C)C[C@H](O)[C@H](O[C@@H]6OC[C@H](O)[C@H](O)[C@H]6O)[C@@](C)(CO)C5CC[C@]43C)[C@@H]2C1 (some centres undefined)	inactive	–
C=C1CCC2C(C)(C(=O)OC)CCCC2(C)C1CCC1=CCOC1=O (centres undefined)	inactive	–
CCOc1ccc(-n2nc3ccc(NC(=O)c4ccc(OC)c(Cl)c4)cc3n2)cc1	inactive	–
CC(Nc1ncnc2nc[nH]c12)c1cc2cccc(Cl)c2c(=O)n1-c1ccccc1 (centres undefined)	inactive	–
COc1cccc(N=C2SC(C(=O)Nc3cccc(Cl)c3)CC(=O)N2C)c1 (centres undefined)	inactive	–
Cc1ccc(C)c(Cn2c(C(=O)O)c(CNCc3cccs3)c3ccccc32)c1	inactive	–
C/C=C(/COC(=O)/C(C)=C/C)C(=O)OC/C=C/c1ccc(OC)cc1	inactive	–
O=C(COc1ccc(Cl)cc1)N(Cc1ccco1)Cc1ccco1	inactive	–
COc1ccc(CCN2C(=O)N(c3cccc(OC)c3)C(=O)C2CC(=O)Nc2ccccc2)cc1 (centres undefined)	inactive	–
O=C(Cn1c(=O)n(Cc2cccs2)c(=O)c2cccnc21)Nc1ccc(F)cc1	inactive	–
COc1cc(C2c3cc(O)c(OC)cc3CC(CO)C2CO)ccc1O (centres undefined)	inactive	–
O=C(OC1CN2CCC1CC2)N1CCc2ccccc2C1c1ccccc1 (centres undefined)	inactive	–
CCCCC1CCN(CCCN2C(=O)CCc3ccccc32)CC1	inactive	–
COc1ccccc1NC(=O)CSc1oc(-c2ccco2)nc1S(=O)(=O)c1ccc(Br)cc1	inactive	–
O=C(CSCc1cnn(-c2ccccc2)c1-n1cccc1)NCc1ccccc1Br	inactive	–
COCCNS(=O)(=O)c1cc(-c2nn3c(C)nnc3c3ccccc23)ccc1C	inactive	–
Cc1cc2c(cc1S(=O)(=O)CCC(=O)NCc1ccccc1)OCC(=O)N2	inactive	–
COc1cccc(C(=O)c2sc3nc(-c4ccccc4)cc(C(F)(F)F)c3c2N)c1	inactive	–
C=C1C2(CCC(=O)OC2(C)C)CC(OC(=O)/C(C)=C/C)C2(C)C13OC14C(=O)OC(C)(C(=O)C12C(=O)OC4C)C3OC(C)=O (centres undefined)	inactive	–
CC(F)(F)CN1CCOc2c(nn(-c3ccccc3Cl)c2-c2ccc(Cl)cc2)C1=O	inactive	–
CCOc1ccc(NC(=O)CC2C(=O)N(c3cccc(OC)c3)C(=O)N2C2CCCCC2)cc1 (centres undefined)	inactive	–
CCc1ccc(CN(Cc2ccco2)C(=O)c2ccccc2Cl)cc1	inactive	–
CC/C=C\CC1C(=O)C=CC1(CCCCCCCC(=O)O)OC(C)=O (centres undefined)	inactive	–

SMILES	activity change, negative = inhibition	Potency
Cc1c(C2=CCN(C(=O)N(C)C(C)C)CC2)nnn1-c1cccnc1F	inactive	–
Cc1c(O)cc2c(c1O)COC1(O)CCCOC21 (centres undefined)	inactive	–
COC(=O)c1[nH]c(=O)c2ccccc2c1-c1ccc[nH]1	inactive	–
O=C(/C=C/c1ccc(O)cc1)OCC1=C[C@@H](O)[C@@H]2C=CO[C@@H](O[C@@H]3O[C@H](CO)[C@@H](O)[C@H](O)[C@H]3O)[C@H]12	inactive	–
Cc1cccc(N2CCN(c3c(CN4CCCC4)c(=O)oc4ccccc34)CC2)c1C	inactive	–
Cn1c(SCC(=O)N2CCC[C@H]2C(=O)Nc2ccccc2-c2ccccc2)nc2ccccc21	inactive	–
COc1cccc(CNC(=O)c2ccc3c(Cl)c4c(nc3c2)CCCC4)c1	inactive	–
O=C(CN1C(=O)COc2ccc(S(=O)(=O)N3CCOCC3)cc21)N1CCN(c2cccc(Cl)c2)CC1	inactive	–
C1CCC[C@H]2CCCN3CC[C@@H](CCCCCC[C@@H]4CCCN5CC[C@@H](CC1)O[C@@H]45)O[C@@H]23	-2.71% [at 0.217 µM] (inactive)	–
COc1ccccc1-n1c(SCC(=O)Nc2nc3ccc(C)cc3s2)nc2c(c1=O)SCC2	inactive	–
CCOc1cccc2c1N[C@@H](c1ccc(C(=O)O)cc1)[C@H]1CC=C[C@@H]21	–	28.2 µM (active)
CCOc1ccccc1CNC(=O)c1ccc(-n2c(C)cc3c2CCC(C)C3)cc1 (centres undefined)	inactive	–
COc1ccc(NC(=O)CCN2CCN(CCO)CC2)cc1	inactive	–
CC(=O)Nc1c(C)nn(-c2ccccc2)c1N1CCC(C(=O)Nc2cc(Cl)ccc2C)CC1	inactive	–
COC(=O)C1=CO[C@@H](O[C@@H]2O[C@H](CO)[C@@H](O)[C@H](O)[C@H]2O)[C@@H]2[C@@H](C(=O)O)CC[C@H]12	inactive	–
CCN(CC)C(=O)CSc1nc2ccsc2c(=O)n1Cc1ccccc1Cl	inactive	–
COc1cc(C(C)=O)c(OC)c2c1OC(C)(C)C=C2	inactive	–
CCOc1ccc(S(=O)(=O)N2CCCCCC2)c2ccccc12	inactive	–
C/C=C/C1=CC2=CC(=O)C(C)(O)C(OC(=O)c3c(C)cc(O)cc3O)C2CO1 (centres undefined)	inactive	–
CCOc1cccc(CC(=O)N2CCc3c([nH]c4ccccc34)C2c2ccc(F)cc2)c1OCC (centres undefined)	inactive	–
Cc1cc(C)c(NC(=O)c2cc3sc(Cl)cc3n2C)c(C)c1	inactive	–
COc1ccccc1CNc1nc2ccc(Cl)cc2n2cnnc12	inactive	–
C[C@H]1CC[C@@]2(OC1)O[C@H]1CC3C4CC[C@H]5C[C@@H](O)CC[C@]5(C)C4CC(=O)[C@]3(C)[C@H]1[C@@H]2C (some centres undefined)	inactive	–
C=CC(C)(O)CO[C@@H]1O[C@H](CO)[C@@H](O)[C@H](O)[C@H]1O (some centres undefined)	inactive	–
CCOc1ccc(/C=C(\C#N)c2nc3ccccc3c(=O)[nH]2)cc1OC	inactive	–
Cc1cn(CCN2CCN(c3ccccc3-c3cc(C#N)cc(C(=O)NCCCN4CCCC4)c3)CC2)c2ccccc12	inactive	–
Cc1nn(C(=O)c2c(F)cccc2F)c(C)c1S(=O)(=O)N1CCOCC1	inactive	–

SMILES	activity change, negative = inhibition	Potency
CCCOc1cccc(C(=O)Nc2cccc(NC(=O)c3ccc(C(C)(C)C)cc3)c2)c1	inactive	–
COC(=O)c1cc(NC(=O)c2cnc(SC)nc2-c2ccccc2)cc(C(=O)OC)c1	inactive	–
CC[C@H](C)[C@H](NC(=O)[C@H]([C@@H](C)CC)N(C)C(C)=O)C(=O)N[C@H](C(=O)N[C@@H](CC(C)C)C(=O)[C@@]1(C)CO1)[C@@H](C)O	inactive	–
Fc1ccc(-c2nc(-c3ccccc3F)[nH]c2-c2ccncc2)cc1	inactive	–
C=C1[C@@H](C)[C@H]2[C@H](Cc3c[nH]c4ccccc34)NC(=O)[C@]23C(=O)/C=C/C(=O)[C@H](O)/C(C)=C\[C@@H](C)C/C=C/[C@H]3[C@@H]1O	inactive	–
CNCC(O)c1ccc(O)c(O)c1 (centres undefined)	–	inactive and 6.92 µM (active)
Cc1cc2nn(-c3ccc(Cl)cc3)nc2cc1NC(=O)C(C)C	inactive	–
O=C(N[C@H]1CCC[C@H](CO)C1)C1CCN(c2nc3cc(Cl)c(-c4ccc(Cl)cc4)cc3o2)CC1	inactive	–
CC(=O)OC1CCC2(C)C(CCC3(C)C2CC=C2C4CC(C)(C)CCC4(C)CCC23C)C1(C)C(=O)O (centres undefined)	-22% [at 53.3 µM] (inactive)	–
O=C(Cn1c(=O)n(-c2ccc(F)cc2)c(=O)c2sccc21)Nc1cccc(C(F)(F)F)c1	inactive	–
Clc1ccc2ncc(-c3cccc(NC4CCNCC4)n3)n2c1	inactive	–
COc1ccc(NC(=O)c2ccc(-c3ccc(C(=N)N)cc3C)cc2)cc1N1CCN(C)CC1	inactive	–
CCOC(=O)c1ccc(NC(=O)c2c(NCc3cccs3)sc3c2CCCC3)cc1	inactive	–
CC(C)(OC1OC(CO)C(O)C(O)C1O)C1CCC(O)(CO)C2CC(O)C(C)(O)C2C1 (centres undefined)	inactive	–
CC1=C(C)C(=O)OC(C(C)C2CCC3C4CC=C5CC(OC6OC(COC7OC(CO)C(O)C(O)C7O)C(O)C(O)C6O)CC(O)C5(C)C4CCC23C)C1 (centres undefined)	inactive	–
COc1ccc(Cn2ccnc2SCC(=O)Nc2ccc3c(c2)OCO3)cc1	inactive	–
CCc1cc2c(cc(C(=O)OC)n2Cc2nc(-c3ccc(C)cc3)oc2C)s1	inactive	–
CCOc1ccc(CC(=O)NCCc2csc3nc(-c4ccccc4F)nn23)cc1	inactive	–
CC1CC2C3CCC4=CC(=O)C=C[C@]4(C)[C@@]3(F)[C@@H](O)C[C@]2(C)[C@@]1(O)C(=O)CO (some centres undefined)	inactive	–
Cn1c(=O)[nH]c(=O)c2c1nc(NCCc1ccccc1)n2Cc1ccc(F)cc1	inactive	–
COc1ccc(CCNc2ncnc3c2cnn3-c2ccc(C)cc2)cc1	inactive	–
CCc1cc2c(cc3c(=O)n(CC(=O)NCCc4ccc(OC)c(OC)c4)ncn32)s1	inactive	–
Cc1cccc(N2CCN(C(=O)Cn3ncc4c5ccccc5n(C)c4c3=O)CC2C)c1 (centres undefined)	inactive	–
CC(C)C1=CC2C(CC[C@]2(C)O)[C@](C)(O)CC1 (some centres undefined)	inactive	–
CCOC(=O)c1[nH]c(C)c(CCC(=O)NCc2ccccc2C)c1C	inactive	–
